An excerpt weighted towards active compounds, which were near 8% of everything screened.
Coupling enz – inhibits coupling enzyme system, counter-screen for aldolase hits; coupling enzyme system counterscreen, AmpLite Red fluorescence; activity change, negative = inhibition, % at 58.2 µM, hits read low; 290,000 tested, 0.67% active; AID 2472; in the data active means activity change below about -30%
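Counterscreen of the coupled detection system alone, without aldolase: glyceraldehyde-3-phosphate coupling enzymes plus AmpLite Red readout. Compounds at 57.5 uM final, 10 min RT preincubation, 20 min RT reaction, fluorescence 525/598 nm.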
VP16 counter – inhibits Gal4-VP16 luciferase reporter, ROR gamma counter-screen; Drosophila S2 Gal4-VP16 UAS-luciferase, luminescence, 20 h; Potency, µM (top dose mostly 53.6 µM), for the others: top-dose activity, negative = inhibition, hits mostly inhibitors; 310,000 tested, 3.5% active;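 further: Gal4-VP16 expression switched on by copper sulfate through the metallothionein promoter; potency means the concentration at half of the fitted maximal effect; nearly all actives have a fitted effect of over 50% in size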
ELG1 DNA repair – ELG1-dependent DNA repair inhibition. HEK293T ELG1-luciferase reporter, luminescence, 16 h; DNA damage induced by 5-fluorouridine. Potency, µM (titrated, usually from 46.1 µM), inactives show at the top dose activity change, negative = inhibition, hits mostly inhibitors. 330,000 tested, 2.3% active. AID 504467; further: potency means the concentration at half of the fitted maximal effect; nearly all actives have a fitted effect of over 55% in size
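Step one: seed 2,000 cells per well. Step two: pin-transfer compound or DMSO alongside 5-fluorouridine. Step three: incubate 16 hr, 37 °C, 5% CO2. Step four: add ONE-Glo, wait 30 min, read luminescence.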
RORgamma inh – ROR gamma (mouse) transcription inhibition | 310,000 tested, 5.4% active | Drosophila S2 Gal4-RORgamma UAS-luciferase reporter, 20 h | Potency, µM (top dose mostly 53.6 µM), without a hit: top-dose activity change, negative = inhibition, usual class: inhibitors; further: potency means the concentration at half of the fitted maximal effect; nearly all actives have a fitted effect of over 60% in size
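Drosophila S2 cells stably expressing Gal4-DBD/mouse RORγ fusion under metallothionein promoter plus UAS-luciferase; compound 1 h, then 700 uM CuSO4 induction for 20 h at ambient temperature; inhibition read as reduced luminescence.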
TSHR antag – blocks TSH signaling through the human TSH receptor. 330,000 tested, 0.2% active. AID 504810. activity change, negative = inhibition, % at 11.5 µM. TSHR-expressing cells, TSH-stimulated cAMP HTRF, 2 h; stronger effect = lower value. P16473;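 active means activity change below a set negative limit, meaning inhibition stronger than a set level, cut at about -70% in these data; inconclusive means activity change between two set negative limits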
Target sequence (P16473 whole entry, looked up): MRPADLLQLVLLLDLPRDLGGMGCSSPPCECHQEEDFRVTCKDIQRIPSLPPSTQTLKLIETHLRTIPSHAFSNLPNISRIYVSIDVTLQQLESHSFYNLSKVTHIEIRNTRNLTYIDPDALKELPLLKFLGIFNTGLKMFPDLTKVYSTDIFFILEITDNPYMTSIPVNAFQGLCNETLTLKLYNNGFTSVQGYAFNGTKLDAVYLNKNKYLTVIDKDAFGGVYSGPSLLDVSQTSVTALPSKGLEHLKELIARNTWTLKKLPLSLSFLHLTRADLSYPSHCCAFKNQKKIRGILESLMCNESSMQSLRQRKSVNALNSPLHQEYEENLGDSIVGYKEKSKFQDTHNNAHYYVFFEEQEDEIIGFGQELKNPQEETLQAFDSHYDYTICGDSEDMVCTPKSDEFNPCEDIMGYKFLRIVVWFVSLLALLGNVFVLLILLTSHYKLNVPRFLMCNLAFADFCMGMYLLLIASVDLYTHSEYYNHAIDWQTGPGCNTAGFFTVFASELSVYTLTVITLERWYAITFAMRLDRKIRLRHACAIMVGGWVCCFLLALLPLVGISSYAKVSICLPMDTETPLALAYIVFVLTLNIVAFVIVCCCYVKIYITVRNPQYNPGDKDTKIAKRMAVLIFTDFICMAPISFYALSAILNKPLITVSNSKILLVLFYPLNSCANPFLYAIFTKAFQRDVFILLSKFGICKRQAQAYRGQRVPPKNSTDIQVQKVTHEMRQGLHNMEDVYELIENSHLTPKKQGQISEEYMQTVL
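TSHR-expressing cells, 200/well, pre-treated with compound, then stimulated with EC80 TSH (4nM final) for 2 hours at 37 deg C. cAMP measured by competitive HTRF: anti-cAMP cryptate antibody in lysis buffer plus cAMP-d2, read after 30 minutes at room temperature.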
* marks the source's active call; other numbers are inactive results; ? = inconclusive; . = no result shown; [ ] = remark or other dose. Unless noted, the call rests on the fitted dose curve; in most records, active means well fitted curve in the direction sought with a large enough effect; inconclusive means small, poorly fitted or top-dose-only effect, or another doubt; inactive means no such curve, though single readings can be large; an effect the other way counts as inactive or inconclusive. On the % scale 0 is the no-effect control and ±100 the full control effect.

SMILES	Coupling enz	VP16 counter	ELG1 DNA repair	RORgamma inh	TSHR antag
O=C(NCCc1ccc(Cl)cc1Cl)C1=CC=CN2CCS(=O)(=O)N=C12	.	.	19.1%	.	0.3
COc1cc(CCCN2C(=S)NC[C@@H]2c2ccccc2)cc(OC)c1OC	1.8	?	-0.2%	10µM*	-1.4
CCCCc1ccc(NC(=S)NCC2CCCO2)cc1 (stereo unspecified)	-2.9	?	-29.1%	2.82µM*	-13.3
O=C(Cc1c[nH]c2ccccc12)N/N=C/c1ccccc1O	-0.3	10µM*	?	2.24µM*	-2.8
CCCn1c(=S)[nH]c2cc(C(=O)N3CCCC(C(=O)OCC)C3)ccc2c1=O (stereo unspecified)	-1.9	?	-29.1%	11.2µM*	-25.7
Cc1[nH]n(-c2ccccc2)c(=O)c1N=Nc1cccc(Cl)c1	-7.9	-3.9%	?	7.1%	10.6
Oc1ccc(-c2cn3ccccc3n2)cc1O	-6.5	-23.7%	?	-40.3%	-9.2
O=C(CCN1C(=O)c2ccccc2C1=O)Oc1ccc2ccccc2c1	-0.2	1.9%	?	4.8%	-7.9
O=C(NC(=S)NCc1ccc(-c2nc3ccccc3s2)cc1)c1ccco1	-0.7	5.62µM*	?	7.08µM*	-14.6
Cc1ccc(S(=O)(=O)N2CCOCC2)cc1NC(=O)CSCc1c(C)noc1C	.	.	2.3%	.	28.9
O=C(Nc1cc(Cl)cc2c1[nH]c1cnccc12)c1cccnc1	0.0	-13.8%	.	-9.8%	.
CCCCCc1ccc(C)cc1O	.	?	.	-3.4%	.
COc1cc2c(C(=O)NCc3ccc4c(c3)OCO4)cn(CC(C)C)c(=O)c2cc1OC	0.2	?	?	?	-5.4
COc1c(/C=N/Nc2nc(N3CCCCC3)nc(N3CCCCC3)n2)cccc1[N+](=O)[O-]	0.2	14.4%	-1.7%	0.316µM*	19.5
N#CCN=C(c1ccccc1)c1ccccc1	.	.	?	.	8.7
CCOc1ccc(NC(=O)CC2S/C(=N/N=C3CCCCCC3)NC2=O)cc1 (stereo unspecified)	.	11.2µM*	-6.7%	20µM*	-12.2
COc1ccc(C2=NCCn3nc4ccccc4c32)cc1	.	.	?	.	7.4
O=[N+]([O-])c1ccc(-c2nc(NCC3CCCO3)c3ccccc3n2)cc1 (stereo unspecified)	-2.6	-8.4%	8.2µM*	-20.1%	11.0
CCCC1O[C@@H]2CC3C4CCC5=CC(=O)C=C[C@]5(C)C4C(OC(C)=O)C[C@]3(C)[C@]2(C(=O)COC(C)=O)O1 (stereo partly specified)	-2.1	-7.5%	-22.0%	?	-6.1
Cc1cc(C)c2c(NC(=O)CCl)nn(C)c2n1	-1.5	?	?	-20.9%	0.3
CC1=CC(C)(C)NC(=S)N1C(C)c1ccccc1 (stereo unspecified)	-5.7	3.98µM*	14.4%	2.24µM*	-7.0
COc1ccc(/C=C/c2cc(OC)c(OC)cc2CC[N+](C)(C)C)cc1	1.6	-8.3%	.	-9.9%	.
O=C(CSc1nc(-c2ccccc2)cc(C(F)(F)F)n1)N1CCOCC1	1.9	-6.9%	-7.7%	3.2%	-8.2
CC1CC2=C(NC(=S)NC2c2ccc(F)cc2)/C(=C/c2ccc(F)cc2)C1 (stereo unspecified)	2.3	7.08µM*	6.8%	1.58µM*	-8.5
CCOC(=O)N1CCN(C(=S)NC(=O)/C=C/c2ccc(C)cc2)CC1	.	5.62µM*	0.0%	5.01µM*	-4.1
COc1ccc(OC)c(S(=O)(=O)Nc2ccc(Oc3ccccc3)cc2)c1	-4.8	6.31µM*	-6.5%	?	-4.4
CC(C)NS(=O)(=O)c1ccc(CCC(=O)N2CCC(C(N)=O)CC2)cc1	-30.8*	0.8%	?	-5.8%	-27.7
Cc1ccc(S(=O)(=O)/N=C(/c2ccccc2)N2CCOCC2)c(C)c1	-1.3	2.6%	1.7%	-7.8%	-5.7
Cc1nn(CC(=O)NCCC2=CCCCC2)c(C)c1[N+](=O)[O-]	.	.	20.6%	.	4.3

Bioassay records (PubChem BioAssay)
